Legend:
Test in all cases: DAPPL (digital affinity profiling via proximity ligation, sequencing); 10 mM Tris-HCl pH 7.5, 50 mM NaCl, 1 mM DTT, 4% glycerol, room temperature, 30 min; GST-TFs on glutathione beads, 16-mer random dsDNA library, 0.1% formaldehyde crosslink after washing; high values mean tight binding
Details in all cases: protein: recombinant; tags: N-terminal GST; dsDNA, one strand shown
[1] = target: T1, FLI1 (Homo sapiens, UniProt Q01543 1-452)
T1 sequence: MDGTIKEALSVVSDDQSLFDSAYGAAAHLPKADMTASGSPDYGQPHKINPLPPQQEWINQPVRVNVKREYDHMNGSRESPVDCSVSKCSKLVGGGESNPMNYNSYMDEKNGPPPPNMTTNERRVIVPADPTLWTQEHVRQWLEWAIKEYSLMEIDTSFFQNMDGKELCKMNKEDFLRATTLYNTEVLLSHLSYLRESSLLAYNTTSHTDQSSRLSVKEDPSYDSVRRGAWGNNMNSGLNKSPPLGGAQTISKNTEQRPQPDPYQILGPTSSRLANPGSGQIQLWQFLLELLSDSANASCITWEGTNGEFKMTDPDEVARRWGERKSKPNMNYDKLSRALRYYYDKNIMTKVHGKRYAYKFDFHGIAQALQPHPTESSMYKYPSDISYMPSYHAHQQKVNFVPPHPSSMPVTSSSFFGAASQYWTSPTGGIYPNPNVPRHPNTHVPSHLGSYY
Outline: (§1)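 Sequencing on an Illumina NextSeq500 followed washing, crosslinking with 0.1% formaldehyde, proximity ligation (BsaI/T4 ligase, 1 h, 37 °C) and PCR amplification of pools that had been incubated for 30 min at room temperature with 200 nmole of a random double-stranded 16-mer DNA library in Tris/NaCl/DTT/glycerol buffer. Each pool held DNA-barcoded human transcription factors, expressed in yeast as GST fusions and captured on glutathione beads, plus a tag-only sample. Binding signal is a hexamer's read frequency for a factor divided by its frequency in the tag-only sample.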

[2] = target: T2, ELK1 (Homo sapiens, UniProt P19419 1-428)
T2 sequence: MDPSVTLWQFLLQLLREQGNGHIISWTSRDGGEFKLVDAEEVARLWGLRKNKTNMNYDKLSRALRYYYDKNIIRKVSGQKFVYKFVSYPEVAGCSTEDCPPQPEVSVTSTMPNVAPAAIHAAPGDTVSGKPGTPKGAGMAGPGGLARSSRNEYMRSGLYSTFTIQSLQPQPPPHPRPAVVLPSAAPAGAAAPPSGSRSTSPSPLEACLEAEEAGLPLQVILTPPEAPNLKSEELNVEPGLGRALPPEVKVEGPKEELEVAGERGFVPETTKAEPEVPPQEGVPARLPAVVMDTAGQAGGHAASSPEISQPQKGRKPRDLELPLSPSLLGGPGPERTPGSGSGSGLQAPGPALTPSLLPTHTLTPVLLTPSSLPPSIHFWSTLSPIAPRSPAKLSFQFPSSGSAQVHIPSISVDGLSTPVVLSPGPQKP
Outline: as §1

[3] = target: T3, GABPA (Homo sapiens, UniProt Q06546 1-454)
T3 sequence: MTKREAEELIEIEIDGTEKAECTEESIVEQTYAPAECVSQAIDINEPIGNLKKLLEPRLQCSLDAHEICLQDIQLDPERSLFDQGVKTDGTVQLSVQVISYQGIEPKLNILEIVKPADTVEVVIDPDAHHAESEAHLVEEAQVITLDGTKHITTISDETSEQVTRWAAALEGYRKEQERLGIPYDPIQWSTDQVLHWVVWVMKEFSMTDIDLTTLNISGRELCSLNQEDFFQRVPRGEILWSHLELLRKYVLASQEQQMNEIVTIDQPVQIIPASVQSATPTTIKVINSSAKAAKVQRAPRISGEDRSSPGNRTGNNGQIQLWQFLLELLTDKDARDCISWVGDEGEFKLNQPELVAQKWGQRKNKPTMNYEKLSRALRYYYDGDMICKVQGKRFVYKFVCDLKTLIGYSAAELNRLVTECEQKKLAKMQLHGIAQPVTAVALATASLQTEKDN
Outline: as §1

[4] = target: T4, ERG (Homo sapiens, UniProt P11308 1-479)
T4 sequence: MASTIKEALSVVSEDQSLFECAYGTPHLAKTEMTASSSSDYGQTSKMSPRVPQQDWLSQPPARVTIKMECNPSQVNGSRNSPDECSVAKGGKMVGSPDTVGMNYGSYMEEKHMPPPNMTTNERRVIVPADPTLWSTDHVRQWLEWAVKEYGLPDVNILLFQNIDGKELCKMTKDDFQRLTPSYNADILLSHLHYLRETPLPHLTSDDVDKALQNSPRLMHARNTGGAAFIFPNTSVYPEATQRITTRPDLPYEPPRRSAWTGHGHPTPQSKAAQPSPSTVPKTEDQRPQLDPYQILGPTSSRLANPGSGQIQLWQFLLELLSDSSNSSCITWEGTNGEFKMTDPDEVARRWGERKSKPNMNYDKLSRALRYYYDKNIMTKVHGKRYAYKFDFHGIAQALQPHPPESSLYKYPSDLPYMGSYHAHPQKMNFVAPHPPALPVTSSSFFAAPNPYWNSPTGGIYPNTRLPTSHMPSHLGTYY
Outline: as §1

[5] = target: ELF1 (Homo sapiens, UniProt P32519 1-619)
ELF1, sequence (P32519 whole entry): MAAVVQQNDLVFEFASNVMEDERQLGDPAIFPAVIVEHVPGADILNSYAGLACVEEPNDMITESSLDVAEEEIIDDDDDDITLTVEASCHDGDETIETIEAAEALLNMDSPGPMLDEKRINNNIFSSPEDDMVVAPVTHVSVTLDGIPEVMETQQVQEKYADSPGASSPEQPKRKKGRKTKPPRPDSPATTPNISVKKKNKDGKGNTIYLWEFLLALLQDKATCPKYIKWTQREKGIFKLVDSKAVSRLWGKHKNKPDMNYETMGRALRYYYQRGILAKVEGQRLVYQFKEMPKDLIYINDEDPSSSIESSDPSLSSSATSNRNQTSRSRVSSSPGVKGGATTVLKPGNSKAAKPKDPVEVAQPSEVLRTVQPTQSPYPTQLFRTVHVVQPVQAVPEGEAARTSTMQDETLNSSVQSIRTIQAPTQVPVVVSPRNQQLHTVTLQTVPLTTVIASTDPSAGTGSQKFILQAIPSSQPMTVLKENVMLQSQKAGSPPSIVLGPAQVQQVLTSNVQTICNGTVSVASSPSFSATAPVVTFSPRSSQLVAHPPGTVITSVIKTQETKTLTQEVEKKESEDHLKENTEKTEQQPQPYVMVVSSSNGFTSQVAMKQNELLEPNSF
Outline: as §1

[6] = target: T5, EHF (Homo sapiens, UniProt Q9NZC4 1-300)
T5 sequence: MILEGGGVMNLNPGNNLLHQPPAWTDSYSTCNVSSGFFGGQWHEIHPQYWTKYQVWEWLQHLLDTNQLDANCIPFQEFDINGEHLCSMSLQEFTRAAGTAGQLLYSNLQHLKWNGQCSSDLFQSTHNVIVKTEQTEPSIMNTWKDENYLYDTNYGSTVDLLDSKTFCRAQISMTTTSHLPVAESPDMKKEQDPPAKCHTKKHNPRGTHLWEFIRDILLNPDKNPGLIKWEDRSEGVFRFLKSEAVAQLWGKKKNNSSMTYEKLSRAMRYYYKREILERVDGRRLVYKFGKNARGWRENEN
Outline: as §1

[7] = target: SPI1 (Homo sapiens, UniProt P17947 1-270)
Outline: as §1

[8] = target: SPIB (Homo sapiens, UniProt Q01892 1-262)
SPIB, sequence (Q01892 whole entry): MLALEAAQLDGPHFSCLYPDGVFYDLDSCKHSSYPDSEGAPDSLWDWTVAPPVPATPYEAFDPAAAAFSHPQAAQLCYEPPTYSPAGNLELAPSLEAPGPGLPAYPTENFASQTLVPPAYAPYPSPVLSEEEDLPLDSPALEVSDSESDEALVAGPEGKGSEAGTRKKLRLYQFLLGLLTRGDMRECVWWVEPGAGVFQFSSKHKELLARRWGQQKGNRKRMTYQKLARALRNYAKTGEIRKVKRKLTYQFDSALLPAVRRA
Outline: as §1

[9] = target: T6, ELK3 (Homo sapiens, UniProt P41970 1-407)
T6 sequence: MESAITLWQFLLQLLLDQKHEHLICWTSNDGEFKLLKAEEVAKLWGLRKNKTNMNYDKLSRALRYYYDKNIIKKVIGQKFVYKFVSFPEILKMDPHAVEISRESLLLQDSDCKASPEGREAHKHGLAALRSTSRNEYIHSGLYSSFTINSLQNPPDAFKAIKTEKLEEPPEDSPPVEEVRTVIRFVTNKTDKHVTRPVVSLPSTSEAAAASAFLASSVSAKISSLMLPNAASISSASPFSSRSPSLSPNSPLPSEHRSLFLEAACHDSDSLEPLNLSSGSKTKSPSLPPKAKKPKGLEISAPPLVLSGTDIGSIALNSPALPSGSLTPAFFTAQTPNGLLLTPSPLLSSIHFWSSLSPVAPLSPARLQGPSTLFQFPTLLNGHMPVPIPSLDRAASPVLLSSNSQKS
Outline: as §1

| Sequence | binding signal [1] | binding signal [2] | binding signal [3] | binding signal [4] | binding signal [5] | binding signal [6] | binding signal [7] | binding signal [8] | binding signal [9] |
| --- | --- | --- | --- | --- | --- | --- | --- | --- | --- |
| GTTCTA | 1.16 fold enrichment (6-mer frequency, TF over GST control) | 1.28 fold enrichment (6-mer frequency, TF over GST control) | 1.22 fold enrichment (6-mer frequency, TF over GST control) | 1.24 fold enrichment (6-mer frequency, TF over GST control) | 1.31 fold enrichment (6-mer frequency, TF over GST control) | 1.12 fold enrichment (6-mer frequency, TF over GST control) | 1.12 fold enrichment (6-mer frequency, TF over GST control) | 1.32 fold enrichment (6-mer frequency, TF over GST control) | 1.23 fold enrichment (6-mer frequency, TF over GST control) |
| TTAACC | 1.2 fold enrichment (6-mer frequency, TF over GST control) | 1.25 fold enrichment (6-mer frequency, TF over GST control) | 1.18 fold enrichment (6-mer frequency, TF over GST control) | 1.21 fold enrichment (6-mer frequency, TF over GST control) | 1.31 fold enrichment (6-mer frequency, TF over GST control) | 1.24 fold enrichment (6-mer frequency, TF over GST control) | 1.23 fold enrichment (6-mer frequency, TF over GST control) | 1.33 fold enrichment (6-mer frequency, TF over GST control) | 1.3 fold enrichment (6-mer frequency, TF over GST control) |
| TTTTCA | 1.12 fold enrichment (6-mer frequency, TF over GST control) | 1.19 fold enrichment (6-mer frequency, TF over GST control) | 1.3 fold enrichment (6-mer frequency, TF over GST control) | 1.17 fold enrichment (6-mer frequency, TF over GST control) | 1.18 fold enrichment (6-mer frequency, TF over GST control) | 1.22 fold enrichment (6-mer frequency, TF over GST control) | 1.29 fold enrichment (6-mer frequency, TF over GST control) | 1.27 fold enrichment (6-mer frequency, TF over GST control) | 1.09 fold enrichment (6-mer frequency, TF over GST control) |
| CTCGAC | 1.49 fold enrichment (6-mer frequency, TF over GST control) | 1.47 fold enrichment (6-mer frequency, TF over GST control) | 1.53 fold enrichment (6-mer frequency, TF over GST control) | 1.47 fold enrichment (6-mer frequency, TF over GST control) | 1.53 fold enrichment (6-mer frequency, TF over GST control) | 1.46 fold enrichment (6-mer frequency, TF over GST control) | 1.34 fold enrichment (6-mer frequency, TF over GST control) | 1.33 fold enrichment (6-mer frequency, TF over GST control) | 1.36 fold enrichment (6-mer frequency, TF over GST control) |
| AACATT | 1.37 fold enrichment (6-mer frequency, TF over GST control) | 1.26 fold enrichment (6-mer frequency, TF over GST control) | 1.35 fold enrichment (6-mer frequency, TF over GST control) | 1.25 fold enrichment (6-mer frequency, TF over GST control) | 1.29 fold enrichment (6-mer frequency, TF over GST control) | 1.33 fold enrichment (6-mer frequency, TF over GST control) | 1.17 fold enrichment (6-mer frequency, TF over GST control) | 1.34 fold enrichment (6-mer frequency, TF over GST control) | 1.25 fold enrichment (6-mer frequency, TF over GST control) |
| CCTGTT | 1.79 fold enrichment (6-mer frequency, TF over GST control) | 1.63 fold enrichment (6-mer frequency, TF over GST control) | 1.73 fold enrichment (6-mer frequency, TF over GST control) | 1.72 fold enrichment (6-mer frequency, TF over GST control) | 1.75 fold enrichment (6-mer frequency, TF over GST control) | 1.76 fold enrichment (6-mer frequency, TF over GST control) | 2 fold enrichment (6-mer frequency, TF over GST control) | 1.75 fold enrichment (6-mer frequency, TF over GST control) | 1.94 fold enrichment (6-mer frequency, TF over GST control) |
| TCCAAG | 1.16 fold enrichment (6-mer frequency, TF over GST control) | 1.1 fold enrichment (6-mer frequency, TF over GST control) | 1.16 fold enrichment (6-mer frequency, TF over GST control) | 1.02 fold enrichment (6-mer frequency, TF over GST control) | 1.17 fold enrichment (6-mer frequency, TF over GST control) | 1.06 fold enrichment (6-mer frequency, TF over GST control) | 1.03 fold enrichment (6-mer frequency, TF over GST control) | 1.09 fold enrichment (6-mer frequency, TF over GST control) | 1.08 fold enrichment (6-mer frequency, TF over GST control) |
| GAAATC | 1.38 fold enrichment (6-mer frequency, TF over GST control) | 1.47 fold enrichment (6-mer frequency, TF over GST control) | 1.34 fold enrichment (6-mer frequency, TF over GST control) | 1.65 fold enrichment (6-mer frequency, TF over GST control) | 1.36 fold enrichment (6-mer frequency, TF over GST control) | 1.53 fold enrichment (6-mer frequency, TF over GST control) | 1.4 fold enrichment (6-mer frequency, TF over GST control) | 1.55 fold enrichment (6-mer frequency, TF over GST control) | 1.42 fold enrichment (6-mer frequency, TF over GST control) |

Reference: paper PMC7862700, “An all-to-all approach to the identification of sequence-specific readers for epigenetic DNA modifications on cytosine”
